Source: PubChem BioAssay
Shown are actives, neighbours in structure and some others; about 19% of the full set was active somewhere.
DT40 TDP1 CPT = growth inhibition of DT40 Tdp1-/-;hTDP1 cells with camptothecin (screen for TDP1 inhibitors); hit rate 12% among 420,000; chicken DT40 Tdp1-/-;hTDP1 cells + 20 nM CPT, ATP luminescence, 48 h; AID 686979; Potency, µM (titrated, usually from 46.2 µM), inactives show at the highest dose activity change, negative = growth inhibition, most hits filed as inhibitors; note: potency is the fitted concentration of half-maximal effect; nearly all actives have a fitted effect of over 55% in size
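Chicken DT40 Tdp1-/- cells stably complemented with human TDP1 were seeded at 400 cells/well in medium containing 20 nM camptothecin, exposed to pin-transferred compounds, and grown at 37 °C for at least 48 hr. Viability was read as ATP luminescence.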
TDP1 cell noCPT = qHTS for Inhibitors of human tyrosyl-DNA phosphodiesterase 1 (TDP1): qHTS in cells in absence of CPT; DT40 Tdp1-/- hTDP1 cells, no CPT, ATP luminescence, 48 h; AID 686978, 2013; hit rate 15% among 420,000; Potency, µM (highest dose often 46.2 µM), for inactives: at the top dose activity change, negative = growth inhibition, most hits filed as inhibitors; note: potency is the fitted concentration of half-maximal effect; nearly all actives have a fitted effect of over 55% in size
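Seeded 400 DT40-hTDP1 cells/well (vehicle DMSO, no 20 nM CPT); pinned compounds; ≥48 hr at 37 °C; CellTiter-Glo luminescence as viability measure.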
IL-1B inflam inh = inflammasome signaling inhibition, IL-1 beta readout. THP-1 LPS/ATP IL-1B secretion, AlphaLISA, 16 h; stronger effect = lower value. activity change, % at 57.5 µM. hit rate 4.7% among 360,000; in the data active = activity change below about -50%; inconclusive = mostly about -30% to -49%
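Secreted IL-1B measured by AlphaLISA bead assay after 16 h compound exposure of THP-1 cells; compounds (final up to 57.5 uM) added 1 h before LPS (250 ng/mL) and ATP (1.25 mM) stimulation; lower signal means less secretion.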
ELG1 repair inh = inhibitors of ELG1-dependent DNA repair in HEK293T cells; AID 504467; Potency, µM (highest dose often 46.1 µM), inactives show top-dose activity change, negative = inhibition, most hits filed as inhibitors; hit rate 2.3% among 330,000; HEK293T ELG1-luciferase reporter, luminescence, 16 h; DNA damage induced by 5-fluorouridine; note: potency is the fitted concentration of half-maximal effect; nearly all actives have a fitted effect of over 55% in size
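Cells (2,000 per well) received 5-fluorouridine plus test compound or DMSO and were incubated 16 hr at 37 °C, 5% CO2. Luciferase activity was read by luminescence 30 min after ONE-Glo addition; signal suppression marked inhibition of damage-induced ELG1 function.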
HT1080 IDH1KD tx = HT-1080 IDH1 knockdown cell toxicity (counter line). HT-1080 IDH1 knockdown viability, ATP luminescence, 48 h. Potency, µM (highest dose often 46.1 µM), without a hit: at the top dose activity, negative = toxicity, actives largely listed as cytotoxic. hit rate 2% among 360,000. AID 686971;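 note: potency is the fitted concentration of half-maximal effect; 0% = DMSO wells and -100% = cell-free medium wells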
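Cytotoxicity counter-line: IDH1KD HT-1080, 48 h, CellTiter-Glo. Curves classed by r2, magnitude and activity.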
HT1080-NT tox = kills 2HG-producing HT-1080-NT fibrosarcoma cells; Potency, µM (titrated, usually from 46.1 µM), inactives show top-dose activity, negative = less viability, usual class: cytotoxic; hit rate 1.6% among 360,000; AID 686970; HT-1080-NT fibrosarcoma viability, CellTiter-Glo ATP luminescence, 48 h;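 note: NT is the 2HG producing partner of a matched IDH1 knockdown line; potency is the fitted concentration of half-maximal effect; 0% = DMSO-treated cells and -100% = media-only wells without cells; nearly all actives have a fitted effect of over 55% in size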
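A 48-hour cytotoxicity screen used HT-1080-NT cells plated 2 hours before compound delivery. ATP-based CellTiter-Glo luminescence measured viability, normalized to DMSO and no-cell controls.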
Numbers without * were called inactive; i = inactive; ? = inconclusive; nt = no result given; [ ] = remark or other dose. Unless noted, calls come from the whole dose curve; as a rule, active = well fitted curve in the direction sought with a large enough effect; inconclusive = small, poorly fitted or top-dose-only effect, or another doubt; inactive = no such curve, though single readings can be large; an effect the other way counts as inactive or inconclusive. Unless noted, % is set by controls: 0 for no effect and ±100 for the full control effect.

SMILES	DT40 TDP1 CPT	TDP1 cell noCPT	IL-1B inflam inh	ELG1 repair inh	HT1080 IDH1KD tx	HT1080-NT tox
CCOC(=O)COc1cc(-n2c(=S)[nH]c3cc(OC)c(OC)cc3c2=O)c(Cl)cc1Cl	-29%	?	0	-16%	10%	2%
Cc1ccc(-c2cc(-c3ccccc3)c(C#N)c(N)n2)o1	23µM*	15µM*	0	?	-8%	-1%
COc1ccc(C(=O)Nc2cccc(NC(=O)c3cccs3)c2)cc1OC	15µM*	13µM*	?	15µM*	-15%	3%
CCOC(=O)N1C/C(=C\c2ccccc2)C(=O)/C(=C/c2ccccc2)C1	4.6µM*	3.7µM*	?	?	?	?
Cc1ccc(C(C)C)c(OCc2ccc(C(=O)N/N=C/c3cccc(O)c3O)cc2)c1	3.7µM*	5.2µM*	74	20%	?	9.2µM*
O=C(Nc1ccc(S(=O)(=O)N2CCCCC2c2cccnc2)cc1)c1ccc(F)cc1 (stereo unspecified)	23µM*	18µM*	nt	nt	nt	nt
COc1ccccc1NC(=O)c1cc2c([nH]c1=O)CC(C)(C)CC2=O	-1%	-2%	nt	nt	nt	nt
CC(NC(=O)c1cc2cc(F)ccc2[nH]1)c1ccccc1 (stereo unspecified)	18µM*	?	41	?	-4%	-7%
Nc1sc2c(c1C(=O)NCCc1ccccc1)CCC2	6%	-26%	-24	13%	4%	1%
Cc1cn2c(=O)cc(COC(=O)c3cccc(NC(=O)COc4ccc(Cl)cc4)c3)nc2s1	-2%	-12%	nt	nt	nt	nt
Cc1cccc(NC(=O)C2CCN(C(=O)c3ccccc3C)CC2)n1	-10%	-13%	7	13%	0%	10%
CC(=O)N1c2ccc(S(=O)(=O)NCc3ccco3)cc2CC1C (stereo unspecified)	-8%	-27%	0	?	2%	-2%
O=C(CSc1nc2ccccc2c(=O)n1-c1ccccc1)c1c[nH]c2ccccc12	6.5µM*	6.5µM*	7	-29%	-4%	-2%
CCN(C(=O)CN1CCN(C)CC1)c1cccc2ccccc12	0%	-1%	7	-3%	13%	12%
COC(=O)CNC(c1ccccc1)c1cc(Br)ccc1NC(=O)OCc1ccccc1 (stereo unspecified)	-19%	?	5	-6%	-9%	-4%
CN(C(=O)CSc1nc2ccccc2o1)C1CCCCC1	?	29µM*	?	?	4%	5%
COc1ccc(S(=O)(=O)Nc2ccc(-c3ccc4nncn4n3)cc2)c(OC)c1	9.2µM*	10µM*	-7	6%	?	?
CCOc1ccc(N(CC(=O)Nc2ccc(OC)cc2)S(=O)(=O)c2c(C)noc2C)cc1	-22%	?	34	?	-3%	0%
CCCN(CC1CCCO1)C(=O)c1cc(COc2ccc(F)cc2F)on1 (stereo unspecified)	?	?	-8	-1%	10%	8%
CCc1ccc(CN(C(=O)c2oc3ccccc3c2C)C2CCS(=O)(=O)C2)cc1 (stereo unspecified)	?	18µM*	-27	?	-6%	0%
Cc1nc2c(C)c(C)c(C)c(C)c2nc1C	7%	-5%	nt	10%	4%	10%
Cc1cccc(Cn2c(=O)n(CCC(=O)NCc3ccc4c(c3)OCO4)c(=O)c3sccc32)c1	-3%	-21%	nt	nt	nt	nt
CCN(CC)C(=O)Cn1c(=O)n(-c2ccc(C)c(C)c2)c(=O)c2c(C)c(C(=O)N(CC)CC)sc21	-13%	-3%	nt	nt	nt	nt
CC(=O)N(CCc1ccccc1C)Cc1cc2ccc(C)cc2[nH]c1=O	-17%	?	-3	16µM*	-1%	-4%
COc1ccc(/C=C/c2nc(-c3ccccc3O)n[nH]2)cc1OC	?	?	-99*	?	4%	4%
SMILES	DT40 TDP1 CPT	TDP1 cell noCPT	IL-1B inflam inh	ELG1 repair inh	HT1080 IDH1KD tx	HT1080-NT tox
O=C(c1cc(Cl)nc2ccccc12)N(Cc1nnc(-c2ccc(Cl)cc2)o1)C1CC1	12µM*	16µM*	-4	-20%	-1%	-8%
COc1cccc(-c2cc3nc(NCCCN(C)C)n(C)c(=O)c3s2)c1	?	?	-63*	nt	?	?
CC(C(=O)NC1CCCc2ccccc21)N1CCN(c2ccc(F)cc2)CC1 (stereo unspecified)	?	16µM*	-5	-5%	-24%	-19%
CC(=O)c1sc(N/N=C/c2cccc(O)c2)nc1C	26µM*	12µM*	43	?	-19%	-14%
CCC(C)NC(=O)Cc1c(C)c2cc3c(cc2oc1=O)OC(C)(C)CC3 (stereo unspecified)	?	15µM*	17	?	-26%	-3%
C/C(=N/NC(=O)c1ccccc1O)c1ccc(N2C(=O)C3CCCCC3C2=O)cc1 (stereo unspecified)	-19%	-5%	23	-4%	-13%	-2%
CCc1ccc2[nH]c(=O)c(CN(Cc3ccccc3OC)C(=O)Nc3ccccc3OC)cc2c1	18µM*	23µM*	-60*	23µM*	-16%	1%[9.24 µM]
COc1cccc2[nH]c3c(N4CCc5ccccc5C4)ncnc3c12	?	21µM*	?	13µM*	-13%	-12%
CCCC1NC(=O)c2cccnc2-n2c1nc1cc(F)c(F)cc1c2=O (stereo unspecified)	-17%	-1%	-24	nt	-7%	0%
Cc1cccc(C)c1NC(=O)c1oc2c(c1C)-c1nn(Cc3ccccc3)cc1CC2	18µM*	15µM*	nt	nt	nt	nt
Oc1ccc(-c2nc(-c3ccc(O)c(O)c3)cs2)cc1	8.2µM*	8.2µM*	0	?	?	?
Cc1ccc(N=c2c([N+](=O)[O-])nn(-c3ccc4c(c3)OCCO4)n2O)cc1F	?	?	-12	?	1%	-13%
COc1ccc(NC(=O)c2noc3c2CCCC3)cc1Cl	-22%	-1%	nt	nt	nt	nt
COc1ccc(CNC(=O)c2ccc3c(c2)N(Cc2ccccc2)C(=O)c2ccccc2S3=O)cc1 (stereo unspecified)	0%	-2%	nt	nt	nt	nt
COc1ccc(-n2c(-c3ccc(Br)cc3)c[n+]3c2CCC3)cc1	18µM*	4.6µM*	-67*	1.8µM*	?	?
COc1ccc(N2CCN(C(=O)CSc3nnc4c(C)cc5c(C)cc(C)cc5n34)CC2)cc1	?	23µM*	?	?	0%	7%
CCC(=O)N1CCc2cc(Br)cc(S(=O)(=O)NCCc3ccc(OC)c(OC)c3)c21	10%	-21%	nt	nt	nt	nt
